The whole screen tested about 5,500 compounds, of which about 2,000 (36%) were called active. Inconclusive results (about 18%) are left out. Cut-off read from the data, not from the text of the source: active = normalized growth mostly below about 0.91 (no sharp cut-off); inconclusive = no clear call, values can overlap the other calls; inactive = mostly above about 0.92. Some of the results follow.
Assay: chemical genetic growth profiling, strain panel (AID 1159580);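 note: tested at 20 µM; growth read once vehicle control cultures reached saturation at 30 °C; 1 = growth at the plate median or of vehicle wells; lower values mean less growth of the strain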
Conditions: S. cerevisiae deletion strains, growth OD

Measured: normalized growth

O=C(/C=C/c1ccccc1)c1ccc(O)cc1O
active: locus YAL021C, strain ccr4, active compounds read low 0.0748 | locus YAL026C, strain drs2, active compounds read low 0.0615 | locus YAL030W, strain snc1, active compounds read low 0.0587 | locus YBL061C, strain skt5, active compounds read low 0.066 | locus YBR009C, strain hhf1, active compounds read low 0.0651 | locus YBR023C, strain chs3, active compounds read low 0.0637 | locus YBR171W, strain sec66, active compounds read low 0.0801 | locus YBR231C, strain swc5, active compounds read low 0.062 | locus YBR279W, strain paf1, active compounds read low 0.0608 | locus YCL011C, strain gbp2, active compounds read low 0.0582 | locus YCL016C, strain dcc1, active compounds read low 0.0631 | locus YCL061C, strain MRC1, active compounds read low 0.0667 | locus YCL069W, strain vba3, active compounds read low 0.0608 | locus YCR088W, strain abp1, active compounds read low 0.0623 | locus YDL005C, strain med2, active compounds read low 0.0755 | locus YDL040C, strain nat1, active compounds read low 0.0609 | locus YDR001C, strain nth1, active compounds read low 0.0596 | locus YDR069C, strain doa4, active compounds read low 0.0834 | locus YDR137W, strain rgp1, active compounds read low 0.0879 | locus YDR159W, strain sac3, active compounds read low 0.0941 | locus YDR195W, strain ref2 0.114 | locus YDR297W, strain sur2, active compounds read low 0.0595 | locus YDR334W, strain swr1, active compounds read low 0.0664 | locus YDR335W, strain msn5, active compounds read low 0.0605 | locus YDR392W, strain spt3, active compounds read low 0.0975 | locus YEL003W, strain gim4, active compounds read low 0.0559 | locus YEL037C, strain rad23, active compounds read low 0.059 | locus YEL061C, strain CIN8 (second series), active compounds read low 0.0607 | locus YER015W, strain faa2, active compounds read low 0.0634 | locus YER016W, strain bim1, active compounds read low 0.0613 | locus YER111C, strain swi4, active compounds read low 0.0739 | locus YER155C, strain BEM2 (second series), active compounds read low 0.0936 | locus YFR010W, strain ubp6, active compounds read low 0.0802 | locus YGL167C, strain pmr1, active compounds read low 0.0759 | locus YGL173C, strain kem1, active compounds read low 0.0714 | locus YGL227W, strain vid30, active compounds read low 0.0642 | locus YGL240W, strain doc1, active compounds read low 0.0905 | locus YGL253W, strain hxk2, active compounds read low 0.054 | locus YHR013C, strain ard1, active compounds read low 0.122 | locus YHR027C, strain rpn1, active compounds read low 0.0687 | locus YHR030C, strain SLT2, active compounds read low 0.101 | locus YHR079C, strain IRE1, active compounds read low 0.113 | locus YHR142W, strain chs7, active compounds read low 0.0687 | locus YJL092W, strain hpr5, active compounds read low 0.0609 | locus YJL095W, strain BCK1 (second series), active compounds read low 0.0568 | locus YJL095W, strain BCK1, active compounds read low 0.131 | locus YJL115W, strain asf1, active compounds read low 0.0751 | locus YJL129C, strain trk1, active compounds read low 0.0857 | locus YJL154C, strain vps35, active compounds read low 0.0627 | locus YJL164C, strain tpk1, active compounds read low 0.0619 | locus YJL166W, strain qcr8, active compounds read low 0.0694 | locus YJL187C, strain SWE1, active compounds read low 0.0592 | locus YJR066W, strain TOR1, active compounds read low 0.000815 | locus YKL160W, strain elf1, active compounds read low 0.0634 | locus YKR026C, strain gcn3, active compounds read low 0.0638 | locus YKR091W, strain srl3, active compounds read low 0.0604 | locus YLL001W, strain dnm1, active compounds read low 0.059 | locus YLL026W, active compounds read low 0.0586 | locus YLL041C, strain sdh2, active compounds read low 0.063 | locus YLR027C, strain aat2, active compounds read low 0.0578 | locus YLR113W, strain HOG1, active compounds read low 0.216 | locus YLR221C, strain rsa3, active compounds read low 0.0573 | locus YLR258W, strain gsy2, active compounds read low 0.0645 | locus YLR262C, strain YPT6 (second series), active compounds read low 0.0856 | locus YLR320W, strain mms22, active compounds read low 0.0956 | locus YLR342W, strain FKS1, active compounds read low 0.064 | locus YLR357W, strain rsc2, active compounds read low 0.137 | locus YLR370C, strain arc18, active compounds read low 0.0633 | locus YLR384C, strain iki3, active compounds read low 0.0625 | locus YML120C, strain ndi1, active compounds read low 0.0602 | locus YMR058W, strain fet3, active compounds read low 0.0605 | locus YMR125W, strain sto1, active compounds read low 0.0837 | locus YMR129W, active compounds read low 0.061 | locus YMR205C, strain PFK2, active compounds read low 0.0908 | locus YMR231W, strain pep5, active compounds read low 0.0723 | locus YNL071W, strain lat1, active compounds read low 0.0616 | locus YNL183C, strain NPR1, active compounds read low 0.000882 | locus YNL209W, strain ssb2, active compounds read low 0.0674 | locus YNL248C, strain rpa49, active compounds read low 0.0717 | locus YNL322C, strain KRE1 (second series), active compounds read low 0.0685 | locus YNR049C, strain mso1, active compounds read low 0.0592 | locus YOR001W, strain rrp6, active compounds read low 0.0669 | locus YOR070C, strain gyp1, active compounds read low 0.0587 | locus YOR080W, strain dia2, active compounds read low 0.0676 | locus YOR083W, strain WHI5, active compounds read low 0.0633 | locus YOR106W, strain vam3, active compounds read low 0.0654 | locus YOR231W, strain MKK1, active compounds read low 0.108 | locus YOR265W, strain rbl2, active compounds read low 0.0582 | locus YOR270C, strain vph1, active compounds read low 0.0904 | locus YOR290C, strain snf2, active compounds read low 0.0728 | locus YPL051W, strain arl3, active compounds read low 0.0614 | locus YPL078C, strain atp4, active compounds read low 0.0665 | locus YPL106C, strain sse1, active compounds read low 0.102 | locus YPL240C, strain hsp82, active compounds read low 0.058 | locus YPL256C, strain CLN2, active compounds read low 0.118

Source: PubChem BioAssay AID1159580 (chemical genetic matrix, 2015)
